From the supplement of paper PMC6522484 come the findings set out here.

Assay [1] deals with DLD1. In words: cell viability (CellTiter-Glo) relative to plate median (fraction of plate median); higher = more viable cells. To be noted: 5 µM; treatment time 24 h; reporter: 7TFP. The method in brief: (§1)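 Library compounds were added at a final concentration of 5 µM for 24 h to colorectal cancer cells stably transduced with a lentiviral TCF/Wnt firefly luciferase reporter. Reported values are firefly luciferase or CellTiterGlo luminescence, normalised per well to the plate median. Each value averages two independent replicates.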

In assay [2] the test system is HCT116. The assay is described as above. Conditions: 5 µM; treatment time 24 h; reporter: TCF4/Wnt. In outline:
as §1

In assay [3] the test system is SW480. Described as above. Conditions: 5 µM; treatment time 24 h; reporter: 7TFP. The method in brief:
as §1

Assay [4] concerns DLD1. The assay can be described thus: TCF/Wnt firefly luciferase reporter signal relative to plate median (fraction of plate median); higher = higher Wnt reporter signal. Conditions: 5 µM; treatment time 24 h; reporter: 7TFP. In outline: as §1
(Reporter assays use an easily measured gene product as a stand-in for the process of interest.)

Assay [5] deals with SW480. The assay is described as above. To be noted: 5 µM; treatment time 24 h; reporter: 7TFP. In outline:
as §1

In assay [6] the test system is DLD1. The assay can be described thus: cell viability (CellTiter-Glo) relative to plate median (fraction of plate median); higher = more viable cells. Conditions: 10 µM, treatment time 24 h. The method in brief:
(§2)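 Reporter and viability luminescence were measured in colorectal cancer cells stably carrying lentiviral TCF/Wnt firefly luciferase reporters. The cells were exposed to kinase inhibitor library compounds at a final 10 µM for 24 h, starting 24 h after seeding in 384-well plates. Each well was normalised to the plate median (webcellHTS2, additive, no log transformation), and two independent replicates were averaged.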
On the technique in general: ATP-based viability assays read luminescence as a measure of living cells.

The test system of assay [7] is HCT116. Described as above. Conditions: 10 µM; treatment time 24 h; reporter: TCF4/Wnt. The method in brief:
as §2

Assay [8] deals with SW480. Described as above. Conditions: 10 µM; treatment time 24 h; reporter: 7TFP. The method in brief:
as §2

Assay [9] concerns DLD1. In words: TCF/Wnt firefly luciferase reporter signal relative to plate median (fraction of plate median); higher = higher Wnt reporter signal. To be noted: 10 µM, treatment time 24 h. In outline: as §2
The test system of assay [10] is HCT116. Described as above. Conditions: 10 µM; treatment time 24 h; reporter: TCF4/Wnt. In outline: as §2
In assay [11] the test system is SW480. The description is as above. To be noted: 10 µM; treatment time 24 h; reporter: 7TFP. In outline: as §2

± gives the standard deviation of the averaged measurements.

Take `Cc1c(O)c(O)cc2c1CC=C1[C@@]2(C)CC[C@@]2(C)[C@@H]3C[C@](C)(C(=O)O)CC[C@]3(C)CC[C@]12C`: the cell viability is 0.88 ± 0.082 in the assay with DLD1 [1], 0.981 ± 0.069 with HCT116 [2] and 1.03 ± 0.045 in the assay on SW480 [3]. Further, the “TCF/Wnt firefly luciferase reporter signal” value worked out at 0.863 ± 0.073 in the assay with DLD1 [4] and 0.846 ± 0.079 with SW480 [5].
Regarding `CC(=O)O[C@@H]1C[C@H]2C(C)(C)C(=O)C=C[C@]2(C)[C@H]2CC[C@]3(C)C(=CC(=O)O[C@H]3c3ccoc3)[C@@]21C`, the cell viability in the assay on DLD1 [1] was 0.99 ± 0.086; in the assay with HCT116 [2], 0.997 ± 0.075; in the assay on SW480 [3], 0.963 ± 0.016. Besides, the “TCF/Wnt firefly luciferase reporter signal” value in the assay with DLD1 [4] amounted to 1.03 ± 0.1; with SW480 [5] it was 0.975 ± 0.05.
The corresponding values for `COc1cccc(C2(O)CCCCC2CN(C)C)c1` (centres undefined) are 0.997 ± 0.019, 1.03 ± 0.047, 1 ± 0.036, 1.09 ± 0.057 and 1.09 ± 0.021.
For the compound `COC[C@H]1OC(=O)c2coc3c2[C@@]1(C)C1=C(C3=O)[C@@H]2CCC(=O)[C@@]2(C)C[C@H]1OC(C)=O` [Wortmannin], the cell viability in the assay on DLD1 [6] (reporter: 7TFP) stood at 0.844 ± 0.016; in the assay with DLD1 [6] (reporter: TCF4/Wnt), 0.8345 ± 0.0064; with HCT116 [7] it was 0.733 ± 0.091; in the assay on SW480 [8], 0.963 ± 0.035. The “TCF/Wnt firefly luciferase reporter signal” value with DLD1 [9] (reporter: 7TFP) is 0.662 ± 0.033; with DLD1 [9] (reporter: TCF4/Wnt) it was 0.821 ± 0.059; with HCT116 [10], 0.699 ± 0.021; in the assay with SW480 [11] it was 0.856 ± 0.54.
For the compound `CCN1CCN(C(=O)Cc2ccc(Nc3ncc(F)c(Nc4ccc(C(=O)Nc5ccccc5Cl)cc4)n3)cc2)CC1` [Aurora A Inhibitor I], the cell viability with DLD1 [6] (reporter: 7TFP) was found to be 0.955 ± 0.036; in the assay on DLD1 [6] (reporter: TCF4/Wnt) it was 1.09 ± 0.057; in the assay with HCT116 [7], 1.09 ± 0.14; in the assay with SW480 [8], 0.927 ± 0.093. Moreover, the “TCF/Wnt firefly luciferase reporter signal” value with DLD1 [9] (reporter: 7TFP) was found to be 1.16 ± 0.057; in the assay with DLD1 [9] (reporter: TCF4/Wnt) it was 1.16 ± 0.028; in the assay with HCT116 [10], 1.21 ± 0.071; in the assay with SW480 [11], 1.02 ± 0.035.
Turning to `N[C@@H](Cc1ccc(N(CCCl)CCCl)cc1)C(=O)O`, the values for the cell viability in the assay on DLD1 [1], in the assay with HCT116 [2] and in the assay on SW480 [3] were 1.01 ± 0.17, 1.02 ± 0.04 and 1 ± 0.04, respectively. For the same compound, the “TCF/Wnt firefly luciferase reporter signal” value with DLD1 [4] stood at 0.986 ± 0.0057; in the assay on SW480 [5], 0.936 ± 0.081.
Take `CNC(C)[C@H](O)c1ccccc1` (some centres undefined): the cell viability in the assay on DLD1 [1] worked out at 0.976 ± 0.063; with HCT116 [2] it was 0.917 ± 0.0099; with SW480 [3], 1.02 ± 0.03. Further, the “TCF/Wnt firefly luciferase reporter signal” value in the assay with DLD1 [4] was found to be 0.978 ± 0.2; in the assay on SW480 [5], 1 ± 0.095.
For `C[C@@H]1CC[C@]2(NC1)O[C@H]1C[C@H]3[C@@H]4CC=C5C[C@@H](O)CC[C@]5(C)[C@H]4CC[C@]3(C)[C@H]1[C@@H]2C`, the cell viability with DLD1 [1] is 0.943 ± 0.011; in the assay with HCT116 [2], 0.904 ± 0.035; with SW480 [3], 0.957 ± 0.044. Also, the results for the “TCF/Wnt firefly luciferase reporter signal” value in the assay on DLD1 [4] and in the assay with SW480 [5] were 0.963 ± 0.037 and 0.978 ± 0.016, respectively.
For the compound `CC(=O)OC1CCC23C(=O)OC45CCC(C6=CC(=O)OC6)C4(C)CCC2C5CCC3(O)C1` (centres undefined), the cell viability in the assay on DLD1 [1] came to 0.688 ± 0.011; in the assay on HCT116 [2] it was 0.397 ± 0.066; with SW480 [3], 0.7175 ± 0.0021. For the same compound, the “TCF/Wnt firefly luciferase reporter signal” value came out at 0.202 ± 0.05 in the assay with DLD1 [4] and 0.389 ± 0.011 with SW480 [5].
Take `N[C@H](CO)Cc1ccccc1`: the values for the cell viability in the assay on DLD1 [1], in the assay with HCT116 [2] and with SW480 [3] were 0.998 ± 0.059, 0.982 ± 0.12 and 0.981 ± 0.0042, respectively. Besides, the “TCF/Wnt firefly luciferase reporter signal” value was 0.901 ± 0.09 in the assay with DLD1 [4] and 0.761 ± 0.19 in the assay with SW480 [5].
Take `O=c1[nH]c2ccc(Cl)cc2c(N[C@@H]2CN3CCC2CC3)c1-c1nc2ccccc2[nH]1`: the cell viability stood at 1.004 ± 0.0092 in the assay on DLD1 [6] (reporter: 7TFP), 1.06 ± 0.05 in the assay with DLD1 [6] (reporter: TCF4/Wnt), 0.521 ± 0.25 in the assay on HCT116 [7] and 0.992 ± 0.025 with SW480 [8]. For the same compound, the “TCF/Wnt firefly luciferase reporter signal” value in the assay on DLD1 [9] (reporter: 7TFP) turned out to be 2.27 ± 0.078; with DLD1 [9] (reporter: TCF4/Wnt), 2.27 ± 0.18; in the assay with HCT116 [10], 0.439 ± 0.17; in the assay on SW480 [11] it was 1.8 ± 0.099.
